# Reference: PubChem BioAssay AID686915 (National Center for Advancing Translational Sciences (NCATS), 2013)
# Several values for one entry are separate records, joined by “and”; a condition that tells them apart may be missing. Equal entries are not always repeated. Results filed as inconclusive are left out. Unmarked numbers belong to inactive results. Activity calls are given as the source filed them. Calls come from the whole dose curve; as a rule, active = well fitted inhibition curve with a large enough effect; inconclusive = small, poorly fitted or top-dose-only effect; inactive = no such curve, though single readings can be large or run the other way.
# Assay: qHTS screen for inhibitors of ELG1-dependent DNA repair in human embryonic kidney (HEK293T) cells expressing luciferase-tagged ELG1: MMS Stimulated Assay for probe SAR
# Conditions: HEK293T ELG1-luciferase reporter, 16 h; series mostly up to 46.1 µM; activity change, negative = inhibition: at the top concentration
# Description: Cancer cells divide rapidly compared to normal cells in the body. During cell division, cancer cells need to duplicate their genome by DNA replication. The failure of genome duplication leads to cancer cells' death. Therefore, inhibitors of DNA replication could specifically kill cancer cells. Based on this concept, many chemotherapeutic agents were developed and have been used to treat cancer patients. However, there are a limited number of agents available in the clinical setting, and some of those that do exist have low efficacy and severe side effects. Therefore, if we can find the compounds that effectively block DNA replication either by directly damaging DNA or by inhibiting other cellular mechanisms, the options for cancer treatment will be broadened. With this in mind, we developed a quantitative high-throughput ELG1-luciferase reporter gene assay. Small molecules that specifically block ELG1 function in response to DNA damage can be identified by monitoring the suppression of luciferase activity. Since ELG1 defines a pathway for repairing DNA damage, agents blocking ELG1 function can be used to sensitize cancer cells to chemotherapeutic agents whose mechanism of action involves the induction of DNA damage. NIH Molecular Libraries Probe Production Network [MLPCN] NIH Chemical Genomics Center [NCGC] MLPCN Grant: R03 MH092164 Assay Provider: Kyungjae Myung, NHGRI, NIH
# ELG1-luc HEK293T cells will be seeded in 1536-well plates at a density of 2,000 cells / well. Approximately 5 hours after plating, compounds will be added to the plate by pin tool transfer and MMS will be added by FRD dispenser (final concentration of MMS = 10 µM). 16 hours following the addition of the compounds, luciferase activity will be measured using Amplight reagent.
Compound,Potency,"activity change, negative = inhibition [%]"
Fc1cc(Nc2nc(-c3ccncc3)nc3ccccc23)ccc1-c1cccc(C(F)(F)F)c1,18.7 µM (active),
Cc1cnccc1-c1nc(Nc2ccc(F)c(F)c2)c2ccccc2n1,,23.2
O=c1cc(-c2nc(Nc3ccc(F)c(F)c3)c3ccccc3n2)cc[nH]1,,-7.61
Fc1ccc(Nc2nc(-c3ccncc3Cl)nc3ccccc23)cc1F,,-16.3
COc1nccc(-c2nc(Nc3ccc(F)c(F)c3)c3ccccc3n2)c1Cl,,17.5
Fc1cc(Nc2nc(-c3ccncc3)nc3ccccc23)ccc1C(F)(F)F,8.33 µM (active) and 13.2 µM (active),
COc1ccc(Nc2nc(-c3ccncc3)nc3ccccc23)cc1F,,-8.77
Fc1cc(Nc2nc(-c3ccncc3)nc3ccccc23)ccc1-c1ccc2[nH]ncc2c1,,-10.2
Fc1ccc(Nc2nc(-c3ccnc(C(F)(F)F)c3)nc3ccccc23)cc1F,18.7 µM (active),
Nc1cc(-c2nc(Nc3ccc(F)c(F)c3)c3ccccc3n2)ccn1,,-27.1
O=[N+]([O-])c1ccc(-c2nc(Nc3ccc(F)c(F)c3)c3ccccc3n2)cc1,,-7.96
Fc1cc(Nc2nc(-c3ccncc3)nc3ccccc23)ccc1-n1cncn1,inactive,
